Results taken from PubChem BioAssay AID1159580 (chemical genetic matrix, 2015).
Where “and” joins values, the source holds several entries; their conditions need not be identical. Identical values can stand only once. About 2,000 (36%) of roughly 5,500 compounds were called active. Another 18% or so got no clear call; they are omitted. The list shows a part of the results. Values without a mark were called inactive. Rule as the data show it: active = normalized growth mostly below about 0.91 (no sharp cut-off); inconclusive = no clear call, values can overlap the other calls; inactive = mostly above about 0.92.

Assay: chemical genetic growth profiling, strain panel (AID 1159580);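 also: tested at 20 µM; growth read once vehicle control cultures reached saturation at 30 °C; 1 = growth at the plate median or of vehicle wells; lower values mean less growth of the strain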
Details: S. cerevisiae deletion strains, growth OD

SMILES: C[C@@H](N)[C@@H](O)c1ccccc1
- normalized growth (locus YAL021C, strain ccr4, hits give low values): 0.991
- normalized growth (locus YAL026C, strain drs2, hits give low values): 0.89 (active)
- normalized growth (locus YAL030W, strain snc1, hits give low values): 0.98
- normalized growth (locus YBL061C, strain skt5, hits give low values): 1.01
- normalized growth (locus YBR009C, strain hhf1, hits give low values): 1
- normalized growth (locus YBR021W, strain FUR4, hits give low values): 1.05
- normalized growth (locus YBR023C, strain chs3, hits give low values): 0.997
- normalized growth (locus YBR171W, strain sec66, hits give low values): 1
- normalized growth (locus YBR229C, strain ROT2, hits give low values): 0.967
- normalized growth (locus YBR231C, strain swc5, hits give low values): 0.969
- normalized growth (locus YBR279W, strain paf1, hits give low values): 1.01
- normalized growth (locus YCL011C, strain gbp2, hits give low values): 0.994
- normalized growth (locus YCL016C, strain dcc1, hits give low values): 0.985
- normalized growth (locus YCL029C, strain bik1, hits give low values): 0.982
- normalized growth (locus YCL069W, strain vba3, hits give low values): 1
- normalized growth (locus YCR088W, strain abp1, hits give low values): 0.992
- normalized growth (locus YDL005C, strain med2, hits give low values): 0.977
- normalized growth (locus YDL035C, strain GPR1, hits give low values): 1
- normalized growth (locus YDL040C, strain nat1, hits give low values): 1
- normalized growth (locus YDL074C, strain BRE1, hits give low values): 1.05
- normalized growth (locus YDL101C, strain DUN1, hits give low values): 0.983
- normalized growth (locus YDL134C, strain PPH21, hits give low values): 0.987
- normalized growth (locus YDL185W, strain tfp1, hits give low values): 0.966
- normalized growth (locus YDL192W, strain arf1, hits give low values): 1.02
- normalized growth (locus YDR001C, strain nth1, hits give low values): 1.01
- normalized growth (locus YDR069C, strain doa4, hits give low values): 0.985
- normalized growth (locus YDR101C, strain arx1, hits give low values): 0.989
- normalized growth (locus YDR137W, strain rgp1, hits give low values): 0.862
- normalized growth (locus YDR150W, strain NUM1, hits give low values): 0.994
- normalized growth (locus YDR159W, strain sac3, hits give low values): 0.949
- normalized growth (locus YDR162C, strain NBP2, hits give low values): 0.951
- normalized growth (locus YDR195W, strain ref2): 0.988
- normalized growth (locus YDR297W, strain sur2, hits give low values): 0.994
- normalized growth (locus YDR318W, strain mcm21, hits give low values): 0.978
- normalized growth (locus YDR334W, strain swr1, hits give low values): 0.997
- normalized growth (locus YDR335W, strain msn5, hits give low values): 0.988
- normalized growth (locus YDR388W, hits give low values): 0.994
- normalized growth (locus YDR392W, strain spt3, hits give low values): 0.955
- normalized growth (locus YDR502C, strain sam2, hits give low values): 0.991
- normalized growth (locus YEL003W, strain gim4, hits give low values): 0.995
- normalized growth (locus YEL037C, strain rad23, hits give low values): 1.01
- normalized growth (locus YEL061C, strain CIN8 (second series), hits give low values): 0.993
- normalized growth (locus YEL061C, strain CIN8, hits give low values): 0.987
- normalized growth (locus YER015W, strain faa2, hits give low values): 0.995
- normalized growth (locus YER016W, strain bim1, hits give low values): 0.975
- normalized growth (locus YER110C, hits give low values): 0.974
- normalized growth (locus YER111C, strain swi4, hits give low values): 0.981
- normalized growth (locus YER155C, strain BEM2 (second series), hits give low values): 0.973
- normalized growth (locus YER155C, strain BEM2, hits give low values): 1.02
- normalized growth (locus YER167W, strain BCK2, hits give low values): 0.999
- normalized growth (locus YFR010W, strain ubp6, hits give low values): 1
- normalized growth (locus YGL078C, strain dbp3, hits give low values): 0.991
- normalized growth (locus YGL086W, strain mad1, hits give low values): 1.03
- normalized growth (locus YGL167C, strain pmr1, hits give low values): 0.999
- normalized growth (locus YGL173C, strain kem1, hits give low values): 0.993
- normalized growth (locus YGL227W, strain vid30, hits give low values): 1.01
- normalized growth (locus YGL240W, strain doc1, hits give low values): 1
- normalized growth (locus YGL248W, strain PDE1, hits give low values): 0.974
- normalized growth (locus YGL253W, strain hxk2, hits give low values): 0.99
- normalized growth (locus YGR135W, strain pre9, hits give low values): 0.949
- normalized growth (locus YGR252W, strain gcn5, hits give low values): 0.968
- normalized growth (locus YHR013C, strain ard1, hits give low values): 0.975
- normalized growth (locus YHR027C, strain rpn1, hits give low values): 1
- normalized growth (locus YHR030C, strain SLT2, hits give low values): 1 and 1.03
- normalized growth (locus YHR079C, strain IRE1 (second series), hits give low values): 0.993
- normalized growth (locus YHR079C, strain IRE1, hits give low values): 1.02
- normalized growth (locus YHR094C, strain hxt1, hits give low values): 0.973
- normalized growth (locus YHR129C, strain ARP1, hits give low values): 0.997
- normalized growth (locus YHR142W, strain chs7, hits give low values): 0.971
- normalized growth (locus YHR200W, strain rpn10, hits give low values): 0.997
- normalized growth (locus YIL066C, strain RNR3, hits give low values): 0.966
- normalized growth (locus YIL073C, strain SPO22, hits give low values): 1.03
- normalized growth (locus YIL125W, strain kgd1, hits give low values): 0.986
- normalized growth (locus YIR030C, strain dcg1, hits give low values): 0.999
- normalized growth (locus YJL092W, strain hpr5, hits give low values): 1
- normalized growth (locus YJL095W, strain BCK1 (second series), hits give low values): 0.999
- normalized growth (locus YJL095W, strain BCK1, hits give low values): 0.928 and 1.01
- normalized growth (locus YJL115W, strain asf1, hits give low values): 0.991
- normalized growth (locus YJL129C, strain trk1, hits give low values): 0.992
- normalized growth (locus YJL134W, strain LCB3, hits give low values): 0.988
- normalized growth (locus YJL154C, strain vps35, hits give low values): 0.993
- normalized growth (locus YJL164C, strain tpk1, hits give low values): 1.01
- normalized growth (locus YJL166W, strain qcr8, hits give low values): 0.983
- normalized growth (locus YJL168C, strain set2, hits give low values): 1.01
- normalized growth (locus YJL187C, strain SWE1 (second series), hits give low values): 0.964
- normalized growth (locus YJR043C, strain POL32, hits give low values): 1.01
- normalized growth (locus YJR066W, strain TOR1, hits give low values): 0.942
- normalized growth (locus YJR075W, strain HOC1, hits give low values): 0.984
- normalized growth (locus YKL009W, strain mrt4, hits give low values): 1.04
- normalized growth (locus YKL068W, hits give low values): 0.978
- normalized growth (locus YKL085W, strain MDH1 (second series), hits give low values): 0.998
- normalized growth (locus YKL085W, strain MDH1, hits give low values): 0.998
- normalized growth (locus YKL160W, strain elf1, hits give low values): 0.974
- normalized growth (locus YKR001C, strain vps1, hits give low values): 1.01
- normalized growth (locus YKR026C, strain gcn3, hits give low values): 1.02
- normalized growth (locus YKR091W, strain srl3, hits give low values): 0.987
- normalized growth (locus YLL001W, strain dnm1, hits give low values): 1.01
- normalized growth (locus YLL026W, hits give low values): 0.995
- normalized growth (locus YLL041C, strain sdh2, hits give low values): 1.01
- normalized growth (locus YLR027C, strain aat2, hits give low values): 0.995
- normalized growth (locus YLR039C, strain RIC1, hits give low values): 0.953
- normalized growth (locus YLR058C, strain SHM2, hits give low values): 0.978
- normalized growth (locus YLR102C, strain apc9, hits give low values): 0.99
- normalized growth (locus YLR113W, strain HOG1, hits give low values): 1.03
- normalized growth (locus YLR221C, strain rsa3, hits give low values): 0.994
- normalized growth (locus YLR258W, strain gsy2, hits give low values): 1.01
- normalized growth (locus YLR262C, strain YPT6 (second series), hits give low values): 0.823 (active)
- normalized growth (locus YLR262C, strain YPT6, hits give low values): 0.927
- normalized growth (locus YLR268W, strain sec22, hits give low values): 0.988
- normalized growth (locus YLR320W, strain mms22, hits give low values): 0.955
- normalized growth (locus YLR330W, strain CHS5, hits give low values): 0.997
- normalized growth (locus YLR342W, strain FKS1 (second series), hits give low values): 1.06
- normalized growth (locus YLR342W, strain FKS1, hits give low values): 0.995
- normalized growth (locus YLR357W, strain rsc2, hits give low values): 0.988
- normalized growth (locus YLR370C, strain arc18, hits give low values): 1
- normalized growth (locus YLR371W, strain rom2, hits give low values): 0.975
- normalized growth (locus YLR384C, strain iki3, hits give low values): 0.977
- normalized growth (locus YLR418C, strain cdc73, hits give low values): 0.939
- normalized growth (locus YML016C, strain PPZ1, hits give low values): 0.994
- normalized growth (locus YML032C, strain rad52, hits give low values): 0.967
- normalized growth (locus YML120C, strain ndi1, hits give low values): 0.992
- normalized growth (locus YML124C, strain tub3, hits give low values): 0.993
- normalized growth (locus YMR058W, strain fet3, hits give low values): 0.972
- normalized growth (locus YMR078C, strain ctf18, hits give low values): 1.01
- normalized growth (locus YMR125W, strain sto1, hits give low values): 0.983
- normalized growth (locus YMR129W, hits give low values): 0.997
- normalized growth (locus YMR205C, strain PFK2, hits give low values): 0.998
- normalized growth (locus YMR223W, strain ubp8, hits give low values): 0.964
- normalized growth (locus YMR231W, strain pep5, hits give low values): 1
- normalized growth (locus YMR263W, strain SAP30, hits give low values): 0.987
- normalized growth (locus YMR307W, strain GAS1, hits give low values): 1.09
- normalized growth (locus YNL067W, strain RPL9B, hits give low values): 0.975
- normalized growth (locus YNL071W, strain lat1, hits give low values): 0.989
- normalized growth (locus YNL153C, strain GIM3, hits give low values): 0.974
- normalized growth (locus YNL183C, strain NPR1, hits give low values): 0.929
- normalized growth (locus YNL209W, strain ssb2, hits give low values): 1.01
- normalized growth (locus YNL233W, strain BNI4, hits give low values): 1
- normalized growth (locus YNL248C, strain rpa49, hits give low values): 0.99
- normalized growth (locus YNL250W, strain rad50, hits give low values): 0.992
- normalized growth (locus YNL271C, strain bni1, hits give low values): 0.995
- normalized growth (locus YNL298W, strain CLA4, hits give low values): 0.982
- normalized growth (locus YNL307C, strain MCK1, hits give low values): 0.984
- normalized growth (locus YNL322C, strain KRE1 (second series), hits give low values): 0.99
- normalized growth (locus YNR049C, strain mso1, hits give low values): 1.01
- normalized growth (locus YNR052C, strain pop2, hits give low values): 0.973
- normalized growth (locus YOL006C, strain TOP1, hits give low values): 1.02
- normalized growth (locus YOL012C, strain htz1): 1.02
- normalized growth (locus YOL147C, strain pex11, hits give low values): 0.996
- normalized growth (locus YOR001W, strain rrp6, hits give low values): 1
- normalized growth (locus YOR061W, strain CKA2, hits give low values): 0.98
- normalized growth (locus YOR069W, strain VPS5, hits give low values): 1
- normalized growth (locus YOR070C, strain gyp1, hits give low values): 0.999
- normalized growth (locus YOR080W, strain dia2, hits give low values): 1
- normalized growth (locus YOR083W, strain WHI5, hits give low values): 0.948
- normalized growth (locus YOR106W, strain vam3, hits give low values): 1
- normalized growth (locus YOR136W, strain idh2, hits give low values): 0.993
- normalized growth (locus YOR144C, strain elg1, hits give low values): 0.989
- normalized growth (locus YOR184W, strain ser1, hits give low values): 1.01
- normalized growth (locus YOR231W, strain MKK1, hits give low values): 1.01
- normalized growth (locus YOR265W, strain rbl2, hits give low values): 0.993
- normalized growth (locus YOR270C, strain vph1, hits give low values): 0.9
- normalized growth (locus YOR290C, strain snf2, hits give low values): 0.993
- normalized growth (locus YOR316C, strain cot1, hits give low values): 0.985
- normalized growth (locus YPL051W, strain arl3, hits give low values): 0.981
- normalized growth (locus YPL078C, strain atp4, hits give low values): 0.98
- normalized growth (locus YPL106C, strain sse1, hits give low values): 1
- normalized growth (locus YPL240C, strain hsp82, hits give low values): 1
- normalized growth (locus YPL241C, strain CIN2, hits give low values): 0.989
- normalized growth (locus YPL256C, strain CLN2, hits give low values): 1.03
- normalized growth (locus YPR119W, strain clb2, hits give low values): 1.01
- normalized growth (locus YPR141C, strain kar3, hits give low values): 0.994
- normalized growth (locus YPR163C, strain tif3, hits give low values): 0.971
- normalized growth (locus YPR167C, strain met16, hits give low values): 1
- normalized growth (strain wtn01, hits give low values): 1.03
